Measurements: PubChem BioAssay (NCI)
The panel holds about 79,000 compounds, 15% with a hit somewhere; the sample as a whole holds those more often. The source made the active and inactive calls. Cut-off read from the data, not from the text of the source: active = growth inhibition above about 70%; inactive = the rest.

What was measured:
[1] = NCI Yeast Anticancer Drug Screen. Data for the rad50 strain (AID 155);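 note: 0% = growth of vehicle-only cultures of the same strain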; settings: S. cerevisiae rad50 strain growth inhibition; at 50.0 µM; stronger effect = higher value
Outline: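 Relative growth inhibition (compound vs vehicle) was measured in yeast with a defined repair-gene alteration.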

[2] = NCI Yeast Anticancer Drug Screen. Data for the mec2-1 strain (AID 157); settings: S. cerevisiae mec2-1 strain, at 50.0 µM, stronger effect = higher value
Outline: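 Compounds were applied to mec2-1 yeast cells. Their growth was then compared with that of vehicle-treated cultures to give growth inhibition.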

[3] = NCI Yeast Anticancer Drug Screen. Data for the sgs1 mgt1 strain (AID 161);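 note: 0% = growth of cultures given vehicle only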; settings: S. cerevisiae sgs1 mgt1 strain, at 50.0 µM, stronger effect = higher value
Outline: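 Yeast cells carrying a defined DNA-repair defect were exposed to test compounds. Growth inhibition was measured relative to vehicle-treated controls.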

[4] = NCI Yeast Anticancer Drug Screen. Data for the cln2 rad14 strain (AID 165);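 note: 0% = growth equal to vehicle treated cultures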; settings: S. cerevisiae cln2 rad14 strain, at 50.0 µM, stronger effect = higher value
Outline: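 Strain: cln2 rad14 yeast, altered in cell cycle control and DNA damage repair. Read-out: growth inhibition vs vehicle.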

[5] = NCI Yeast Anticancer Drug Screen. Data for the bub3 strain (AID 167); settings: S. cerevisiae bub3 mutant strain, at 50.0 µM, stronger effect = higher value
Outline: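 Screening used yeast with an engineered genetic alteration affecting cell cycle control. Compound-exposed cultures were compared with vehicle cultures, and reduced growth was taken as inhibition.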

[6] = NCI Yeast Anticancer Drug Screen. Data for the mlh1 rad18 strain (AID 175); settings: S. cerevisiae mlh1 rad18 strain growth inhibition; at 50.0 µM; stronger effect = higher value
Outline: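 A repair-deficient yeast strain is exposed to test compound, and growth is scored relative to vehicle-treated controls.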

Measured: growth inhibition

CCOC(=O)CCC(NC(=O)c1ccc(NCc2nc3c([nH]2)c(=O)n(C)c(=O)n3C)cc1)C(=O)OCC (stereo unspecified)
inactive: [1] 1.95% | [2] 13.3% | [3] 13.6% | [4] 2.6% | [5] -8.75% | [6] 14.4%

c1ccc(Cc2[nH]nc(-c3ccccc3)c2N=Nc2ccccc2)cc1
inactive: [1] 5.55% | [2] -34.9% | [3] 2.65% | [4] -16.4% | [5] 8.45% | [6] -6.1%

O=C(O)c1nc(N=Nc2ccc(S(=O)(=O)O)cc2)[nH]c1C(=O)O
inactive: [1] 25.1% | [2] -4.85% | [3] 9.8% | [4] -30.7% | [5] -2% | [6] 21.2%

NNS(=O)(=O)c1ccc(Oc2ccc(S(=O)(=O)NN)cc2)cc1
inactive: [1] 10.8% | [2] 10.1% | [3] 24.6% | [4] -4.9% | [5] 14.9% | [6] 30.9%

COC(=O)c1cc(-c2ccccc2)nc2c(Cl)cc(Cl)cc12
inactive: [1] -4.4% | [2] -12.1% | [3] -5.55% | [4] -28.6% | [5] 11.7% | [6] -14.4%

CC(C)(C)CNC(=S)Nc1ccccc1
inactive: [1] 3.45% | [2] 2.6% | [3] 3.4% | [4] 3.55% | [5] -2.05% | [6] 10%

COc1cc(-c2cc(OC)c(N)cc2Br)c(Br)cc1N
inactive: [1] 38.8% | [2] 17.2% | [3] 60.6% | [4] 49.9% | [5] 54.4% | [6] 35.9%

Nc1nc(C(F)(F)F)nc(N)c1N
inactive: [1] 7.6% | [2] 11% | [3] 15.1% | [4] 3.2% | [5] -5.95% | [6] 14.6%

O=C(O)CCCCCNCC(CNCCCCCC(=O)O)(C(=O)O)C(=O)O
inactive: [1] 7.7% | [2] -2.8% | [3] -2.7% | [4] -8.5% | [5] -1.05% | [6] 5.2%

CC(=O)[C@H]1CC[C@H]2[C@@H]3CC=C4C=CCC[C@]4(C)[C@H]3CC[C@]12C
inactive: [1] -6.3% | [2] 1% | [3] -3.55% | [4] -58.5% | [5] 8.4% | [6] 6.7%

O=S(=O)(O)C(Nc1ccc(Cl)cc1)c1ccccc1 (stereo unspecified)
inactive: [1] 0.15% | [2] 6.2% | [3] 4.6% | [4] 12.5% | [5] 11.2% | [6] 10.3%

CC1=C(C(=O)NCc2ccccc2)C(c2ccc([N+](=O)[O-])cc2)C(C(=O)NCc2ccccc2)=C(C)N1
inactive: [1] -10.6% | [2] -15.2% | [3] 1.5% | [4] 4.4% | [5] -4.8% | [6] -23.8%

Cc1ccc(S(=O)(=O)NC(=O)C#CCOC2CCCCO2)cc1 (stereo unspecified)
inactive: [1] 8.7% | [2] -0.85% | [3] -3.3% | [4] 14.3% | [5] 22.6% | [6] 18.2%

CC(C)NC(=O)NCCc1c[nH]c2ccccc12
inactive: [1] -49.9% | [2] -11.8% | [3] 1.85% | [4] 6.95% | [5] 16.2% | [6] -13.2%

Cc1ccsc1/C=N/NC(N)=S
inactive: [1] 30% | [2] -7% | [3] 32.5% | [4] 5.55% | [5] 9.2% | [6] 28.7%

Cc1ccc(-c2nc(-c3nccc4ccccc34)oc2-c2ccccc2)cc1
inactive: [1] -6% | [2] 0.45% | [3] -45.4% | [4] -28.4% | [5] -29.7% | [6] 5.2%

CCOC(=O)C1(C(=O)OCC)OC(=O)NC2=C1CCCC2
inactive: [1] -13.3% | [2] -29.1% | [3] -8.6% | [4] -15.7% | [5] -1.95% | [6] -23.9%

NC(N)=NC(N)=NCc1ccccc1
inactive: [1] 5.45% | [2] -2.45% | [3] 4.3% | [4] 12.7% | [5] 1.85% | [6] 0.85%

Cc1ccccc1/C=N\N=C\c1ccco1
inactive: [1] -0.5% | [2] -6.5% | [3] -5.25% | [4] -10.7% | [5] 18.1% | [6] 44.6%

COc1cc(-c2nnc3n2NC=C(C(=O)O)S3)cc(OC)c1OC
inactive: [1] 6.75% | [2] 2.45% | [3] -10.9% | [4] 5.45% | [5] 28.2% | [6] 21.8%

CC1(C)CC(c2c[nH]c3ccccc23)=CC2=Nc3ccccc3C21O (stereo unspecified)
inactive: [1] -41.9% | [2] 6.7% | [3] 3.8% | [4] 15% | [5] 2.65% | [6] 16.7%

O=c1c(O)c(O)c1=O
inactive: [1] 1.3% | [2] -7% | [3] 0.8% | [4] 0.7% | [5] 9.3% | [6] -15.5%

CN/N=C(/CC(=O)c1sc(NNC(C)=O)nc1C)C(=O)Nc1ccc(OC)cc1OC
inactive: [1] 15.7% | [2] -14.5% | [3] 3.2% | [4] 15.4% | [5] 15% | [6] -2.15%

COc1cc(C=C(C#N)C#N)ccc1OC(=O)c1cc(OC)c(OC)c(OC)c1
inactive: [1] -1.5% | [2] -5.6% | [3] 15.8% | [4] 2.2% | [5] 4.45% | [6] -6.25%

CCCCCC#CC(=O)OCC
inactive: [1] 0.6% | [2] -0.9% | [3] -6.25% | [4] 10.1% | [5] -11.9% | [6] 15.8%

Cc1ccc(-n2cnc3c(Cl)ncnc32)cc1[N+](=O)[O-]
inactive: [1] -4.05% | [2] 12.3% | [3] 15.1% | [4] -45% | [5] 1.65% | [6] 10.9%

Cn1c2ccccc2n2c(=O)c(-c3ccc(Cl)cc3)nnc12
inactive: [1] -4.95% | [2] 10.9% | [3] -5.15% | [4] -6.15% | [5] -11.2% | [6] -35.4%

Cc1ccc2cc(N)ccc2c1
inactive: [1] -2.9% | [2] 8.05% | [3] 2.9% | [4] -9.85% | [5] 20.1% | [6] 23.1%

CCOC1CN(C(=O)ON)N1C(=O)ON (stereo unspecified)
inactive: [1] 4.8% | [2] -12.6% | [3] -10.4% | [4] -33.2% | [5] -22.4% | [6] 4.85%

Clc1c2c(nc3ccccc13)CCCC2
inactive: [1] 19.3% | [2] 50.9% | [3] 49.4% | [4] -37% | [5] 7.65% | [6] 8.05%

CC12CCC(/C(=C/N3CCCCC3)C1=O)C2(C)C (stereo unspecified)
inactive: [1] 12.8% | [2] 10.2% | [3] 1.75% | [4] -17.8% | [5] 22.4% | [6] 5.05%

O=c1n(CCO)nc2n1CCCN2
inactive: [1] 7.3% | [2] 10.9% | [3] 7.2% | [4] -15.8% | [5] 7.5% | [6] 5.6%

Cn1cnc2c(=S)nc[nH]c21
inactive: [1] 7.75% | [2] -10% | [3] -25.1% | [4] -9.9% | [5] -8.75% | [6] -20.9%

COc1cc2c(c3c1/c(=N\N=c1/c4ccccc4n(C)c4c5c(cc(OC)c14)OC(C)(C)C=C5)c1ccccc1n3C)C=CC(C)(C)O2
active: [1] 70%
inactive: [2] 13.6% | [3] 64.5% | [4] 48% | [5] 36.9% | [6] 27.4%

O[C@]12c3ccccc3C1CCCCC2N1CCOCC1 (stereo partly specified)
inactive: [1] -15.8% | [2] -41% | [3] -61% | [4] -8.45% | [5] -24.1% | [6] -35.4%

CSc1nc2c(c(=O)n1C)N=C(c1ccccc1)[C@H](C(CC(=O)c1ccccc1)c1ccccc1)C(c1ccccc1)N2 (stereo partly specified)
inactive: [1] 46.6% | [2] 43.9% | [3] 41.1% | [4] 24.2% | [5] 14.6% | [6] 11.8%

CC(=O)Nc1c(C)n(C)n(-c2ccccc2)c1=O
inactive: [1] -2.45% | [2] -12.7% | [3] 23.4% | [4] 31.1% | [5] 17.6% | [6] 13.6%

O=CNCCN(C=O)CCO
inactive: [1] -28.6% | [2] -29.9% | [3] -31.9% | [4] 1.85% | [5] -12% | [6] -9.55%

CCOC(=O)C1NC(=O)C(C(=O)OCC)C1C(C)C (stereo unspecified)
inactive: [1] 9.45% | [2] 20.9% | [3] 0.35% | [4] -8.25% | [5] -4.05% | [6] -9.05%

CCCCCCc1c(C)nc(N)[nH]c1=O
inactive: [1] 7.55% | [2] -3.85% | [3] -13.4% | [4] -67.7% | [5] 10% | [6] -1.05%

COc1cc(/C=C/C=C2\CC(C)C/C(=C\C=C\c3ccc(O)c(OC)c3)C2=O)ccc1O (stereo unspecified)
inactive: [1] 9% | [2] 8.3% | [3] 6.05% | [4] 18.2% | [5] 0.85% | [6] 8.2%
